# NIH3T3 tox – NIH 3T3 cell cytotoxicity. NIH 3T3 viability, CellTiter-Glo ATP luminescence, 48-72 h. Potency, µM (doses to about 96.7 µM), usual class: inhibitors. hit rate 4.3% among 94,000. AID 1345082; also: nearly all actives have a fitted effect of over 55% in size
#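 NIH 3T3 cells at 400 cells/well received 23 nL of compound by pintool and were incubated 48 or 72 h at 37 °C. Viability was read as ATP-coupled CellTiter-Glo luminescence.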
# FLuc inh-1 – Photinus pyralis luciferase inhibition. P08659. purified P. pyralis luciferase, luminescence, biochemical. Potency, µM (top dose mostly 115 µM), most hits filed as inhibitors. hit rate 2.5% among 76,000. AID 1347043; also: nearly all actives have a fitted effect of over 65% in size
#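 FLuc 10nM, D-luciferin 10uM, ATP 10uM, Mg acetate 10mM, Tris acetate pH 7.5, Tween/BSA; cpd qHTS; enzyme added last; CCD luminescence.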
# HEK293 tox – kills HEK 293 cells; HEK 293 viability, ATP luminescence (CellTiter-Glo), 48-72 h; Potency, µM (top dose mostly 115 µM), most hits filed as inhibitors; hit rate 6.6% among 94,000; AID 1345083; also: nearly all actives have a fitted effect of over 60% in size
#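 250 HEK 293 cells/well; compound by pintool; incubated 48 or 72 hr at 37 degree Celsius; CellTiter-Glo added, 10 min RT, luminescence imaged.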
# hNpr1 antagonist – human Npr1 receptor antagonism | hit rate 1.6% among 76,000 | Potency, µM (highest dose often 46.3 µM), most hits filed as inhibitors | HEK293 hNpr1 GloSensor cGMP, ANP-stimulated luminescence; calls by dose curve; also: nearly all actives have a fitted effect of over 60% in size
# Target sequence (P16066 whole entry, looked up): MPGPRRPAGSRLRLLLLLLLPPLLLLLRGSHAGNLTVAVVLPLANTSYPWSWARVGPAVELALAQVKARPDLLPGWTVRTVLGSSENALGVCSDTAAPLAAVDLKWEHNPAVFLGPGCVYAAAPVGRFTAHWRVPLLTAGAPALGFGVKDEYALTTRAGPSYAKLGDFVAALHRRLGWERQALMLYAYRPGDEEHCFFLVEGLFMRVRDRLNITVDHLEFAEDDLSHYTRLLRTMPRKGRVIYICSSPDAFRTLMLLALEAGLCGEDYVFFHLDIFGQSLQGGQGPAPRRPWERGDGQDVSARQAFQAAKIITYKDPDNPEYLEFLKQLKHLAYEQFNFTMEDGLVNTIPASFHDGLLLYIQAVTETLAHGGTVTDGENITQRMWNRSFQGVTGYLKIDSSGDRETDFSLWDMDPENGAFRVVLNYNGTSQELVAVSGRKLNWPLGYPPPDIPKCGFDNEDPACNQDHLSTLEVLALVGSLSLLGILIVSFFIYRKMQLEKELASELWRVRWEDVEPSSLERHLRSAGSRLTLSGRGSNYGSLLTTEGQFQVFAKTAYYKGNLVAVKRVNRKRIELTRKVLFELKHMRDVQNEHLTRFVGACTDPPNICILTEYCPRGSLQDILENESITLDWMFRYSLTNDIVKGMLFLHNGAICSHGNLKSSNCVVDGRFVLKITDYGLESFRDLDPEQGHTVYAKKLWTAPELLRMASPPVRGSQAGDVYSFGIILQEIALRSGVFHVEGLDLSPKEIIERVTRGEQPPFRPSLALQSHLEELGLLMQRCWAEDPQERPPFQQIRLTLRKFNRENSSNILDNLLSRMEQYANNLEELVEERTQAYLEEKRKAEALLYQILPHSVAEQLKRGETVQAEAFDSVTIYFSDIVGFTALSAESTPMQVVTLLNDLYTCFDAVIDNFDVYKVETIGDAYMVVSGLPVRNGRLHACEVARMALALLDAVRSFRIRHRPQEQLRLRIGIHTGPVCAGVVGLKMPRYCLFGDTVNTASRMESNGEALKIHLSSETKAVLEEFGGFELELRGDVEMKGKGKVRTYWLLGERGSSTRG
#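 HEK293 cells stably expressing human Npr1 and cGMP GloSensor pGS-40F, loaded 2 h with 2% GloSensor reagent, given compound 30 min at room temperature. Luminescence read before and 20 min after 0.1 nM hNppA.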
# GPT2 inhibitor – blocks human glutamate pyruvate transaminase 2; AID 1671188; Potency, µM (titrated, usually from 57.7 µM), actives largely listed as inhibitors; Recombinant GPT2, coupled pyruvate oxidase/HRP Amplex Red fluorescence; hit rate 0.25% among 100,000; also: nearly all actives have a fitted effect of over 60% in size
#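 Fluorescence of coupled pyruvate oxidase/HRP/Amplex Red system (50uM Amplex, 30 min, dark) reports pyruvate formed by GPT2. Enzyme reaction: 10ng/uL GPT2, 2mM L-alanine, 250uM a-KG, 30 min room temperature, pH 7.5; 50uM AOA control.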
# FLuc SDR no ATP – firefly luciferase binding stabilization, ATP absent | shares compounds with FLuc inh-1 | AID 1963318 | Purified FLuc-C-HiBiT, Nano-Glo HiBiT luminescence, no ATP | hit rate 7.8% among 1,300 | Potency, µM (top dose mostly 32.7 µM), most hits filed as activators; also: nearly all actives have a fitted effect of over 55% in size
# FLuc SDR ATP – stabilizes firefly luciferase with ATP present | shares compounds with FLuc inh-1 | purified FLuc-C-HiBiT + ATP, HiBiT complementation luminescence | Potency, µM (titrated, usually from 32.7 µM), usual class: activators | hit rate 8.7% among 1,300;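 also: signal reports ligand binding via conformational change of the enzyme rather than luciferase catalysis; nearly all actives have a fitted effect of over 55% in size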
# FLuc inh-2 – blocks firefly luciferase enzymatic activity. AID 1963320. hit rate 42% among 1,300. shares compounds with FLuc inh-1. purified FLuc-C-HiBiT enzyme, luciferin luminescence. Potency, µM (highest dose often 32.7 µM), actives largely listed as inhibitors; also: nearly all actives have a fitted effect of over 70% in size
# A number is an active result; 0 = inactive; ? = inconclusive; - = no result given; [ ] = another dose, or the depositor's remark. An excerpt weighted towards active compounds, which were near 10% of everything screened. Unless noted, calls follow the shape of the dose curve; as a rule, active = well fitted curve in the direction sought with a large enough effect; inconclusive = small, poorly fitted or top-dose-only effect, or another doubt; inactive = no such curve, though single readings can be large; an effect the other way counts as inactive or inconclusive.
SMILES,NIH3T3 tox,FLuc inh-1,HEK293 tox,hNpr1 antagonist,GPT2 inhibitor,FLuc SDR no ATP,FLuc SDR ATP,FLuc inh-2
C=CCn1cc2c3c(cccc31)[C@H](CC(C)C)N[C@H](C(=O)NCc1ccc(OC)cc1)C2,0,0,0,0,0,-,-,-
O=C(c1ccccn1)N1CCCC2(CC(c3cccnc3)=NO2)C1 (centres undefined),0,-,0,-,?,-,-,-
Cc1ccccc1-c1noc(-c2ccc(NC(C)c3cnn(C)c3)nc2)n1 (centres undefined),44.7µM,0.316µM,31.6µM,7.94µM,0,?,?,0.989µM
CNC(=O)N1CCC(C2CCN(C(=O)Cc3ccccc3)C2)CC1 (centres undefined),0,0,0,0,0,-,-,-
COc1cccc(-c2nc(-c3ccc(C(=O)O)cc3)no2)c1,-,-,-,-,-,?,0.881µM,0.785µM
O=C(c1cccc(F)c1)N1CCC(Cc2nc(-c3cnccn3)no2)CC1,0,0,0,0,0,-,-,-
CCCCCNC(=O)CCN(CC)C(=O)c1cc(C)oc1C,?,0,?,0,?,-,-,-
COc1ccc(Nc2cc3c(nc2OC)nc(CCc2ccccc2)n3C)cn1,?,6.3µM,?,0,0,0,0,?
COc1cccc(CC(=O)NCCn2ccn3nc(-c4ccc(C)c(C)c4)cc3c2=O)c1,?,13µM,79µM,0,0,0,0,?
COc1ccccc1-c1ccc(C(=O)N2CCC(C(=O)N3CCC(c4ccccc4)CC3)CC2)cc1,?,-,?,-,0,-,-,-
COc1ccccc1C(=O)N[C@@H]1CN(C2CCOCC2)C[C@H]1CN(C)C,0,0,?,0,0,-,-,-
Cc1cccc(NC(=O)N2CCc3c(C(=O)NC(C)(C)C)cccc32)c1,0,7.08µM,?,0,0,?,?,8.81µM
COc1cccc(-c2cc3c(=O)n(CCNC(=O)c4ccccc4Cl)ccn3n2)c1,0,13µM,?,0,0,0,0,?
OCCC1CN(Cc2c(F)ccc(F)c2F)CCN1C1CCCC1 (centres undefined),0,0,0,0,0,-,-,-
O=C(NCC1Cn2cccc2CN1Cc1ccccc1)c1ccccn1 (centres undefined),0,-,0,-,0,-,-,-
COc1cccc(OCc2nc3ccccc3n2Cc2ccccc2)c1,-,-,-,-,-,0,0,0
Cc1ccn2c(Nc3ccc(C(C)C)cc3)c(-c3cccs3)nc2c1,-,-,-,-,-,0,0,?
COCc1ccc2c(c1)c(OC(C)(C)C(=O)N1CCN(C)CC1)nn2Cc1ccccc1,?,0,?,0,0,-,-,-
COc1cccc(CC(=O)Nc2ccc(-c3nc4ccccc4s3)cc2Cl)c1,-,-,-,-,-,0,0,0
COc1cccc(-c2cn3ncsc3n2)c1,-,-,-,-,-,0,0,?
CCN1C(=O)C2CC3(CCN(C(=O)CCOC)CC3)CN2C1=O (centres undefined),0,-,0,-,0,-,-,-
Cc1ccc(-n2nc(C)c([C@@H]3C=C[C@@H](NC(=O)NC(C)C)C3)c2C)cc1Cl,63.1µM,3.55µM,?,15.8µM,0,0,?,14.3µM
COc1ccc(-n2nc(C)c([C@@H]3C=C[C@@H](NC(=O)Nc4cccc(C#N)c4)C3)c2C)cc1,?,7.94µM,89.1µM,?,0,0,0,?
C[C@@]1(O)CCN(Cc2ccc3c4c(cccc24)C(=O)OC3)C[C@@H]1O,0,0,0,0,0,-,-,-
CN(Cc1ccco1)C(=O)c1cccc2c1CCN2C(=O)Nc1ccccc1,?,1.3µM,?,10µM,0,?,0.28µM,0.2µM
SMILES,NIH3T3 tox,FLuc inh-1,HEK293 tox,hNpr1 antagonist,GPT2 inhibitor,FLuc SDR no ATP,FLuc SDR ATP,FLuc inh-2
Cc1ncccc1C(=O)N1CC(Oc2ccc(-c3nc(-c4ccccc4)no3)cc2)C1,?,1µM,12.6µM,?,0,0,?,6.24µM
CC1(c2ccccc2)N(Cc2ncccn2)C(=O)OC12CCN(C(=O)Cc1ccc(Cl)cc1)CC2 (centres undefined),?,0,0,0,0,-,-,-
CC[C@H]1CN(C(=O)Nc2cccc(C(F)(F)F)c2)CC[C@H]1CC(=O)NCCN1CCCCC1,0,0,0,0,0,-,-,-
CCc1nc2c(c(-c3ccc(Cl)cc3)n1)CN(Cc1ccsc1)CC2,?,0,?,0,0,-,-,-
COc1ccc(OC)c(NC(=O)c2ccc3c(c2)C(O)CCCCCN3C)c1 (centres undefined),?,0,?,?,0,-,-,-
O=C(Nc1c(C(=O)O)oc2ccccc12)c1ccc(C(F)(F)F)cc1,-,-,-,-,-,0,0,9.89µM
O=C1OCCN1CCNc1ccc(-c2nc(-c3ccccc3F)no2)cn1,?,5.62µM,44.7µM,?,0,0,0,?
COc1ccc(CC(=O)Nc2ccc(-c3nc4ccccc4s3)cc2Cl)cc1OC,-,-,-,-,-,0,0,0
COCCN1CCC2(C1)CN(C)c1ccc(C(=O)Nc3ccc(F)cc3)cc12 (centres undefined),?,2.8µM,79µM,?,0,?,?,7.2µM
C=CC1(C)CC(OC(=O)/C(C)=C\COC(C)=O)C(C(=C)C(=O)O)C(O)C1C(=C)CO (centres undefined),-,-,-,-,0,-,-,-
Oc1ccc(-c2nc3ccccn3c2Nc2ccc3c(c2)OCCO3)cc1,-,-,-,-,-,0,0,?
O=C(NCc1ccccn1)C1c2ccccc2C(=O)N(c2ccccc2)C12CCCCC2 (centres undefined),?,0,?,0,0,-,-,-
NC(=O)[C@H](Cc1cccs1)NC(=O)C1=C[C@@H](NC(=O)CC2(CC(=O)O)CCCC2)[C@@H](O)[C@H](O)C1,0,0,0,0,0,-,-,-
Cc1nn(-c2ccc(C(C)C)cc2)c(C)c1[C@@H]1C=C[C@@H](NC(=O)NC(C)C)C1,28.2µM,3.55µM,22.4µM,31.6µM,0,0,0,?
Cc1noc2c(Nc3ccc(N4CCOCC4)cc3)cc(-c3cccs3)nc12,?,0,?,0,?,-,-,-
COCCN1CCC2(C1)CN(C)c1ccc(C(=O)Nc3ccn(C)n3)cc12 (centres undefined),-,-,-,-,-,?,?,10µM
COc1ccc(C(=O)N2CCC(Cc3nc(C(C)C)no3)CC2)cc1OC,0,0,?,?,0,-,-,-
O=C(NCc1cccs1)c1ccc2oc(-c3ccccn3)nc2c1,?,-,?,-,0,-,-,-
CCN1CCN(CCNC(=O)c2cccc3c2CCN3C(=O)Nc2ccc(C)cc2)CC1,?,2µM,?,?,0,?,1.57µM,1.11µM
COc1cccc(NC(=O)N2CCCC3(C2)Nc2cccnc2NC3=NC2CCCC2)c1 (centres undefined),?,0,?,0,0,-,-,-
CCOc1ccccc1C(=O)Nc1nc2c(s1)CC(C)CC2 (centres undefined),-,-,-,-,-,0,0,4.4µM
COc1cccc(C(=O)N2CCCN(c3ccc4nnc(C)n4n3)CC2)c1,0,-,0,-,-,-,-,-
COc1ccc(-c2cc(C(=O)Nc3ccc(Cl)cc3)c3cnn(C)c3n2)cc1,0,-,0,-,-,-,-,-
Oc1ccccc1CNC1(Cc2cc(-c3ccccc3)on2)COC1,?,0,0,0,0,-,-,-

# High-throughput results as filed in PubChem.
